# Test results as given in ChEMBL document CHEMBL2218924, “A broad activity screen in support of a chemogenomic map for kinase signalling research and drug discovery” (Biochem J, 2013).
# Tests used:
# [1] = target: T1, Mitogen-activated protein kinase 12 (Homo sapiens) (UniProt P53778); conditions: at 1 µM
# T1 sequence (whole entry): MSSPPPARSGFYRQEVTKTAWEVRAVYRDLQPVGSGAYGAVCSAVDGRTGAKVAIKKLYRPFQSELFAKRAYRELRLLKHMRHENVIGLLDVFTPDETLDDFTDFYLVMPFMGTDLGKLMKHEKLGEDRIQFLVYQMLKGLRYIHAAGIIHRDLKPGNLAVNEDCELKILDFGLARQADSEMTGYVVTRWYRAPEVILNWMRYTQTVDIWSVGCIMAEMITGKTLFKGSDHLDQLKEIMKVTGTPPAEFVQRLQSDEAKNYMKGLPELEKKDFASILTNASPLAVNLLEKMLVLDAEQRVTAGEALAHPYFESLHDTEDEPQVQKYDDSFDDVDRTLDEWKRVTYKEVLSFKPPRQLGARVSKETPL
# [2] = target: T1, Mitogen-activated protein kinase 12 (Homo sapiens); conditions: at 10 µM
# [3] = target: Mitogen-activated protein kinase 14 (Homo sapiens) (UniProt Q16539); conditions: at 1 µM
# Mitogen-activated protein kinase 14 (Homo sapiens), sequence (Q16539 whole entry): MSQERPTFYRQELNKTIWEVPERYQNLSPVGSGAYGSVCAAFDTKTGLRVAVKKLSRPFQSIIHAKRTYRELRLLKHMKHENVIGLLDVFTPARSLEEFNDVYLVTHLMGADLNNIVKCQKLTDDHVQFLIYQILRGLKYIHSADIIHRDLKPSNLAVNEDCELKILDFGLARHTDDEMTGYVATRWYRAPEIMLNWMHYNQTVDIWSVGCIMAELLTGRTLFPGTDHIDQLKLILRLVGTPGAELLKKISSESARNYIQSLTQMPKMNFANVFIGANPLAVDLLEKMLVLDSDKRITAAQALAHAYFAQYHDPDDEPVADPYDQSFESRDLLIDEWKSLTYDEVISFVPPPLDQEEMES
# [4] = target: Mitogen-activated protein kinase 14 (Homo sapiens) (UniProt Q16539); conditions: at 10 µM
# [5] = target: Mitogen-activated protein kinase 11 (Homo sapiens) (UniProt Q15759); conditions: at 1 µM
# Mitogen-activated protein kinase 11 (Homo sapiens), sequence (Q15759 whole entry): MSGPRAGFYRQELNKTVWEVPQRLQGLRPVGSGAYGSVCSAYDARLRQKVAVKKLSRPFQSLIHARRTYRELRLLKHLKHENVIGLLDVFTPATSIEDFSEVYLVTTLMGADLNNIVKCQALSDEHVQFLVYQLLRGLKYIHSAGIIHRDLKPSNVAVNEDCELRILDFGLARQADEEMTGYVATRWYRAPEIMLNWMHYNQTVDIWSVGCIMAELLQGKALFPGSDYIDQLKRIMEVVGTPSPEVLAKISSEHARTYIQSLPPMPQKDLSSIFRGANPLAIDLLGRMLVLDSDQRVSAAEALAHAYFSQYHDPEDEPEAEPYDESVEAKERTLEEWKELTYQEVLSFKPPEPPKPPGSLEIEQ
# [6] = target: Mitogen-activated protein kinase 11 (Homo sapiens) (UniProt Q15759); conditions: at 10 µM
# [7] = target: T2, Mitogen-activated protein kinase 13 (Homo sapiens) (UniProt O15264); conditions: at 1 µM
# T2 sequence (whole entry): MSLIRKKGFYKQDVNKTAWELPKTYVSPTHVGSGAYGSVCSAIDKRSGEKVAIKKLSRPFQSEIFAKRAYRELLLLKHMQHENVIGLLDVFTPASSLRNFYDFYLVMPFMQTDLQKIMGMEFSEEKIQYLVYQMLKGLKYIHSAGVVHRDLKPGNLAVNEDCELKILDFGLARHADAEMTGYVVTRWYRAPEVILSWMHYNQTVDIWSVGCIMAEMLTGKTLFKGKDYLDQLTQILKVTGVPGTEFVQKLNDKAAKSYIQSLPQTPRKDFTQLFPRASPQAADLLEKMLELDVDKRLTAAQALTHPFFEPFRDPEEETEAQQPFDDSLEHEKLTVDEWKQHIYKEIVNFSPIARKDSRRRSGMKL
# [8] = target: T3, Serine/threonine-protein kinase Sgk2 (Homo sapiens) (UniProt Q9HBY8); conditions: at 1 µM
# T3 sequence (whole entry): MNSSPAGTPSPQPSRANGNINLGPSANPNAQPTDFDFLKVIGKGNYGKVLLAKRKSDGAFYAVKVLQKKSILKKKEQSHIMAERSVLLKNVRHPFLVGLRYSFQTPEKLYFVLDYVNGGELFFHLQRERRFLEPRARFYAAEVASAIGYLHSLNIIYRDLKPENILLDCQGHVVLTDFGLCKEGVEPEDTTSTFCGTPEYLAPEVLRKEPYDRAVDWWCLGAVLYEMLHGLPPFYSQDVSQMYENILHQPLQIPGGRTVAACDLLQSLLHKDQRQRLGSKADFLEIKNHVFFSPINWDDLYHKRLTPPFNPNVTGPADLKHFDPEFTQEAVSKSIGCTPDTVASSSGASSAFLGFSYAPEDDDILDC
# [9] = target: T3, Serine/threonine-protein kinase Sgk2 (Homo sapiens); conditions: at 10 µM
# [10] = target: Serine/threonine-protein kinase SIK1 (Homo sapiens) (UniProt P57059); conditions: at 1 µM
# Serine/threonine-protein kinase SIK1 (Homo sapiens), sequence (P57059 whole entry): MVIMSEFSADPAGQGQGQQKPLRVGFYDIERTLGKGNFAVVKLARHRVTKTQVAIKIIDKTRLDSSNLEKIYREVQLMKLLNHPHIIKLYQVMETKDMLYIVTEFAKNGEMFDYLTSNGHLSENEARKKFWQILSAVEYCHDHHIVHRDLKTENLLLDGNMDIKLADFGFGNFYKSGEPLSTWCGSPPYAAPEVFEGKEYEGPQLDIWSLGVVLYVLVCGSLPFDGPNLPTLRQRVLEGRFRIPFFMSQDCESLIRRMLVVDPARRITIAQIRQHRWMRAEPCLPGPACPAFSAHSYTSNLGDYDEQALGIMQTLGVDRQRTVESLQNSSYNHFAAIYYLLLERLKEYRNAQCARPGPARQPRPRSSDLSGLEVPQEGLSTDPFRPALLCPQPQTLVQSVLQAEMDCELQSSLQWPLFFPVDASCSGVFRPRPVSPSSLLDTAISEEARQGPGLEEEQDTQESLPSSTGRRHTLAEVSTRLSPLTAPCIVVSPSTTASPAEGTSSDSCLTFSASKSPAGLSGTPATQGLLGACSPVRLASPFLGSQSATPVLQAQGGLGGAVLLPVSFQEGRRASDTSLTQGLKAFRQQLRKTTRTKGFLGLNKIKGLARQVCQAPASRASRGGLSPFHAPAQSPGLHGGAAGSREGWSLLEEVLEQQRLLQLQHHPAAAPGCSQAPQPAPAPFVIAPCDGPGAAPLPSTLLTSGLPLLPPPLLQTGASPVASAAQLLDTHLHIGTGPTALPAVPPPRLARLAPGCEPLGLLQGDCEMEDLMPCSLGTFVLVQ
# [11] = target: Serine/threonine-protein kinase SIK1 (Homo sapiens) (UniProt P57059); conditions: at 10 µM
# [12] = target: SRSF protein kinase 1 (Homo sapiens) (UniProt Q96SB4); conditions: at 1 µM
# SRSF protein kinase 1 (Homo sapiens), sequence (Q96SB4 whole entry): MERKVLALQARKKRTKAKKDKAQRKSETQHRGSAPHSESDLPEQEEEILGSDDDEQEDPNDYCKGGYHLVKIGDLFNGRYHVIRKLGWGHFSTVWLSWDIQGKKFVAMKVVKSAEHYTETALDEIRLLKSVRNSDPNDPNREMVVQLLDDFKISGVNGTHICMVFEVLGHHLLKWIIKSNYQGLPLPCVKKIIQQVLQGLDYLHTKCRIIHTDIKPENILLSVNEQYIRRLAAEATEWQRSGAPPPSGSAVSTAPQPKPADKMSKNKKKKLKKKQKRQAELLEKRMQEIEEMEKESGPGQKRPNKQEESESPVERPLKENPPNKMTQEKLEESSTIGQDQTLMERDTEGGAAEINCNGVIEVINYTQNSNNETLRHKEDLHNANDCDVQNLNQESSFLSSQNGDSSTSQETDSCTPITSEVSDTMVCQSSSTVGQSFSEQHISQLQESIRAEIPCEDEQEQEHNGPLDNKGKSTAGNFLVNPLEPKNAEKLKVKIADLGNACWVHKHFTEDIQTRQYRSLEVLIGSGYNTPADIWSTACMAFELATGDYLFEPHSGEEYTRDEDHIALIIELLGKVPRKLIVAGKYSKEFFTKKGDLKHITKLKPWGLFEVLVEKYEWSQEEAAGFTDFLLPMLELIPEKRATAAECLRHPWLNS
# [13] = target: SRSF protein kinase 2 (Homo sapiens) (UniProt P78362); conditions: at 1 µM
# SRSF protein kinase 2 (Homo sapiens), sequence (P78362 whole entry, looked up): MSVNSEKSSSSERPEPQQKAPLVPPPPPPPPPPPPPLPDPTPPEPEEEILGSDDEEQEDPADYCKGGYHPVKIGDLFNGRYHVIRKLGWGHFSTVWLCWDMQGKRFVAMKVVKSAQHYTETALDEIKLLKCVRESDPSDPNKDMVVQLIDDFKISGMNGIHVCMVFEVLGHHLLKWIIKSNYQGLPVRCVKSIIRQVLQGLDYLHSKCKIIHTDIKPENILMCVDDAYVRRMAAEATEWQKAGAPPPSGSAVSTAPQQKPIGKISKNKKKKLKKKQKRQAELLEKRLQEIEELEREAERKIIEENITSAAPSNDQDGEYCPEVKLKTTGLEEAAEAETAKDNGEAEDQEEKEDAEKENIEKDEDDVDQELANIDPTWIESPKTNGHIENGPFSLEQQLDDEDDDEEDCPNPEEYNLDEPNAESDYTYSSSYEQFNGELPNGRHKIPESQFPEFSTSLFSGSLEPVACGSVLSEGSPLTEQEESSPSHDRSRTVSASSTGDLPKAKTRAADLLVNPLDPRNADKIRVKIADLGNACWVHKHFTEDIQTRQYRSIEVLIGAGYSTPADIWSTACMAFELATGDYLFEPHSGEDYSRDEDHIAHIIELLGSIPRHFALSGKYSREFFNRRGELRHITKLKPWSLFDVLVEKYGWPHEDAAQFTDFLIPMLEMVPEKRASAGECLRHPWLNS
# [14] = target: SRSF protein kinase 2 (Homo sapiens) (UniProt P78362); conditions: at 10 µM
# [15] = target: T2, Mitogen-activated protein kinase 13 (Homo sapiens); conditions: at 10 µM
# [16] = target: T4, Serine/threonine-protein kinase Sgk1 (Homo sapiens) (UniProt O00141); conditions: at 1 µM
# T4 sequence (whole entry): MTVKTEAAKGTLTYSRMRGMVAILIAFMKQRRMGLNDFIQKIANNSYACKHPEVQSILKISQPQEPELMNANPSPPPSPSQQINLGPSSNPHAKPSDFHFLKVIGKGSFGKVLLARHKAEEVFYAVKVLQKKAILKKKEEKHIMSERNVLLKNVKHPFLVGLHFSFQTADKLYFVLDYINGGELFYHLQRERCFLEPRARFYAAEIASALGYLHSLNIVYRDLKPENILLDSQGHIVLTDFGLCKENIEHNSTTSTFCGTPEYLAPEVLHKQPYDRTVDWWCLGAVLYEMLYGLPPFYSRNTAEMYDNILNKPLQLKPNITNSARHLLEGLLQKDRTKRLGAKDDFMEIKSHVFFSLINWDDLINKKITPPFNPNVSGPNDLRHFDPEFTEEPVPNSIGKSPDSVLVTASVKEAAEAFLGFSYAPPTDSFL
# [17] = target: T4, Serine/threonine-protein kinase Sgk1 (Homo sapiens); conditions: at 10 µM
# [18] = target: T5, Serine/threonine-protein kinase Sgk3 (Homo sapiens) (UniProt Q96BR1); conditions: at 1 µM
# T5 sequence (whole entry): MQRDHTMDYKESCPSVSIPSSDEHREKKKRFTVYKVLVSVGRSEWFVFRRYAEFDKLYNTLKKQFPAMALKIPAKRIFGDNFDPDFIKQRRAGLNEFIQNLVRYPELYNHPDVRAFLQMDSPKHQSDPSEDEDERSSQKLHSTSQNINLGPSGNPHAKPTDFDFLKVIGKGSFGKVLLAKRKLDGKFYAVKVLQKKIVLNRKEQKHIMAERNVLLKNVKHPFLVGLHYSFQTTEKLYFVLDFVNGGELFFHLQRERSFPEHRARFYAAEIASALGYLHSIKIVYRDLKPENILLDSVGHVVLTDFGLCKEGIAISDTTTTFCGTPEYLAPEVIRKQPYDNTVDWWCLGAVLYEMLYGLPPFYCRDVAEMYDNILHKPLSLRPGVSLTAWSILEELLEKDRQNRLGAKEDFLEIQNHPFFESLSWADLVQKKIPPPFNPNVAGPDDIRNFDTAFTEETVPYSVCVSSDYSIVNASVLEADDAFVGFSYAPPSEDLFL
# [19] = target: T5, Serine/threonine-protein kinase Sgk3 (Homo sapiens); conditions: at 10 µM
# [20] = target: SRSF protein kinase 1 (Homo sapiens) (UniProt Q96SB4); conditions: at 10 µM
smiles,measurement,setting,value
Cc1cccc(-c2[nH]c(C(C)(C)C)nc2-c2ccc3c(c2)OCO3)n1,residual activity,[1],104%
same,residual activity,[2],100%
COc1cc2c(cc1OC)-c1n[nH]c(Nc3cccc(F)c3)c1C2,residual activity,[1],100%
O=c1cc(N2CCNCC2)oc2c(-c3ccccc3)cccc12,residual activity,[1],92%
same,residual activity,[2],105%
CC(C)(C)c1cc(C=C(C#N)C#N)cc(Br)c1O,residual activity,[3],107%
same,residual activity,[4],112%
same,residual activity,[5],110%
same,residual activity,[6],101%
same,residual activity,[1],107%
same,residual activity,[2],110%
same,residual activity,[7],101%
same,residual activity,[8],98%
same,residual activity,[9],70%
same,residual activity,[10],103%
same,residual activity,[11],139%
same,residual activity,[12],114%
same,residual activity,[13],105%
same,residual activity,[14],81%
O=c1[nH]c2ccccc2n1C1CCN(Cc2ccc(-c3nc4cc5[nH]cnc5cc4nc3-c3ccccc3)cc2)CC1,residual activity,[3],75%
same,residual activity,[4],113%
same,residual activity,[5],100%
same,residual activity,[6],103%
same,residual activity,[1],108%
same,residual activity,[2],82%
same,residual activity,[15],91%
same,residual activity,[16],106%
same,residual activity,[17],68%
same,residual activity,[8],100%
same,residual activity,[9],74%
same,residual activity,[18],94%
same,residual activity,[19],81%
same,residual activity,[10],115%
same,residual activity,[11],44%
same,residual activity,[12],80%
same,residual activity,[20],97%
same,residual activity,[13],99%
same,residual activity,[14],80%
N#C/C(=C1/Nc2ccccc2S1)c1ccnc(NCCc2cccnc2)n1,residual activity,[1],96%
same,residual activity,[2],72%
O=C1Nc2ccc3ncsc3c2/C1=C/c1c[nH]cn1,residual activity,[3],80%
same,residual activity,[4],74%
same,residual activity,[5],71%
same,residual activity,[6],35%
same,residual activity,[1],50%
same,residual activity,[2],16%
same,residual activity,[7],62%
same,residual activity,[15],24%
same,residual activity,[16],31%
same,residual activity,[17],7%
same,residual activity,[8],12%
same,residual activity,[9],5%
same,residual activity,[18],73%
same,residual activity,[19],21%
same,residual activity,[10],49%
same,residual activity,[11],43%
same,residual activity,[12],102%
same,residual activity,[20],101%
same,residual activity,[13],104%
CCc1nc(-c2ccc(OC)cc2)[nH]c1-c1ccncc1,residual activity,[5],56%
same,residual activity,[6],72%
same,residual activity,[1],108%
same,residual activity,[2],104%
same,residual activity,[18],115%
same,residual activity,[19],79%
same,residual activity,[10],139%
same,residual activity,[13],102%
same,residual activity,[14],74%
COc1cc2nccc(Oc3ccc(NC(=O)Nc4cc(C)on4)c(Cl)c3)c2cc1OC,residual activity,[3],23%
same,residual activity,[4],5%
same,residual activity,[6],5%
O=C1c2ccccc2-c2nc3nnnn3nc21,residual activity,[3],111%
same,residual activity,[4],112%
same,residual activity,[5],102%
same,residual activity,[6],104%
same,residual activity,[1],130%
same,residual activity,[2],117%
same,residual activity,[7],119%
same,residual activity,[15],101%
same,residual activity,[16],146%
same,residual activity,[17],71%
same,residual activity,[12],107%
same,residual activity,[20],111%
same,residual activity,[14],101%
COC(=O)[C@@]1(O)C[C@H]2O[C@]1(C)n1c3ccccc3c3c4c(c5c6ccccc6n2c5c31)C(=O)NC4,residual activity,[3],92%
same,residual activity,[4],67%
same,residual activity,[5],77%
same,residual activity,[6],29%
same,residual activity,[1],23%
same,residual activity,[2],2%
same,residual activity,[7],58%
same,residual activity,[15],10%
same,residual activity,[16],4%
same,residual activity,[17],1%
same,residual activity,[8],7%
same,residual activity,[9],1%
same,residual activity,[18],47%
same,residual activity,[19],13%
same,residual activity,[10],0%
same,residual activity,[11],0%
same,residual activity,[12],67%
same,residual activity,[20],14%
same,residual activity,[13],97%
same,residual activity,[14],52%
O=C(CCCc1ccc(-c2ccccc2F)cc1)Nc1ccc(O)cc1,residual activity,[1],101%
same,residual activity,[2],100%
CO[C@H]1[C@@H](OC)C[C@H](C)[C@@H](OC)C2=CC(=O)C=C(NC(=O)/C(C)=C/C=C/[C@H](OC)[C@@H](OC(N)=O)/C(C)=C/[C@@H]1C)C2=O,residual activity,[3],95%
same,residual activity,[4],106%
same,residual activity,[1],110%
same,residual activity,[2],99%
same,residual activity,[18],95%
N#Cc1c(NC(=O)c2cccc3ccccc23)sc2c1CCCC2,residual activity,[1],96%
N/C(=N\[N+](=O)[O-])N/N=C\c1ccc(-c2cccc([N+](=O)[O-])c2)o1,residual activity,[3],81%
same,residual activity,[4],91%
same,residual activity,[18],127%
same,residual activity,[19],81%
same,residual activity,[13],99%
same,residual activity,[14],88%
COc1cc(OC)c(/C=C2\C(=O)Nc3ccccc32)c(OC)c1,residual activity,[3],89%
same,residual activity,[4],85%
same,residual activity,[5],99%
same,residual activity,[6],92%
same,residual activity,[1],97%
same,residual activity,[2],96%
same,residual activity,[16],82%
same,residual activity,[17],86%
same,residual activity,[18],92%
same,residual activity,[19],84%
same,residual activity,[10],106%
same,residual activity,[11],93%
same,residual activity,[13],104%
same,residual activity,[14],86%
Oc1ccc(-c2nc(-c3ccc(F)cc3)c(-c3ccncc3)[nH]2)cc1,residual activity,[3],1%
same,residual activity,[4],1%
same,residual activity,[1],112%
same,residual activity,[2],67%
same,residual activity,[18],109%
CCn1cnc2c(Nc3cccc(Cl)c3)nc(N[C@@H]3CCCC[C@@H]3N)nc21,residual activity,[3],90%
same,residual activity,[4],61%
same,residual activity,[5],94%
same,residual activity,[6],76%
same,residual activity,[2],94%
same,residual activity,[15],81%
same,residual activity,[16],91%
same,residual activity,[17],90%
same,residual activity,[8],97%
same,residual activity,[9],65%
same,residual activity,[19],59%
same,residual activity,[10],20%
same,residual activity,[11],0%
same,residual activity,[20],39%
same,residual activity,[13],69%
same,residual activity,[14],32%
